# Where “and” joins values, the source holds several entries; their conditions need not be identical. Equal entries are not always repeated. Calls of active or inactive are those of the source. Rule as the data show it, unless noted: active = inhibition above about 80%; inactive = the rest.
# Experiments:
# [1] = ICB984 medulloblastoma cell growth inhibition, synergistic combos for chromothripsis tumors, cisplatin or BGB combos (AID 1671451; call rule not given here;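 also: cells exposed for 96 hours before readout; 0% = vehicle DMSO and 100% = killing by high DMSO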); details: ICB984 medulloblastoma cells, drug combinations, stronger effect = higher value
# [2] = LFS_MB_1R medulloblastoma cell growth inhibition, synergistic combos for chromothripsis tumors, cisplatin or BGB combos (AID 1671452); details: LFS_MB_1R medulloblastoma cells, stronger effect = higher value;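 also: cells exposed for 96 hours before readout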
# [3] = HTB85 osteosarcoma cell growth inhibition, synergistic combos for chromothripsis tumors, BGB or cisplatin IC20 combos (AID 1671453); details: HTB85 osteosarcoma cells, drug combinations, stronger effect = higher value;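 also: cells exposed for 96 hours before readout; 0% = vehicle DMSO and 100% = high DMSO killing control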
# [4] = CRL2098 osteosarcoma cell growth inhibition, synergistic combos for chromothripsis tumors, BGB or cisplatin IC20 combos (AID 1671454); details: CRL2098 osteosarcoma cells, drug combinations, stronger effect = higher value;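 also: cells exposed for 96 h before readout; 0% = vehicle DMSO and 100% = killing by high DMSO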
# [5] = HD-MB03 medulloblastoma cell growth inhibition, synergistic combos for chromothripsis tumors, BGB or cisplatin IC20 combos (AID 1671455; in the data active = inhibition above about 83%;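 also: 0% = vehicle DMSO and 100% = high DMSO as cytotoxic control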); details: HD-MB03 medulloblastoma cells, stronger effect = higher value
# [6] = UWB1.289 ovarian carcinoma cell growth inhibition, synergistic combos for chromothripsis tumors, BGB or cisplatin combos (AID 1671456); details: UWB1.289 ovarian carcinoma cells, stronger effect = higher value;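 also: cells exposed to compound for four days; 0% = vehicle DMSO and 100% = killing by high DMSO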
# [7] = LFS_MB_2R medulloblastoma cell growth inhibition, synergistic combos for chromothripsis tumors, cisplatin combos (AID 1671457); details: LFS_MB_2R medulloblastoma cells, stronger effect = higher value;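 also: cells exposed to compound for four days before readout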
# [8] = MDA-MB-436 breast carcinoma cell growth inhibition, synergistic combos for chromothripsis tumors, BGB or cisplatin combos (AID 1671458; call rule not given here;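 also: cells exposed for 96 hours; 0% = vehicle DMSO and 100% = killing by high DMSO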); details: MDA-MB-436 breast carcinoma growth inhibition, drug combinations, stronger effect = higher value
# [9] = UWB1.289_BRCA1 ovarian cancer growth, cell-based, BGB or cisplatin combinations (AID 1671459); details: UWB1.289 BRCA1 ovarian carcinoma, drug combinations, stronger effect = higher value
# [10] = human astrocyte viability loss, single and combined drugs, cytotoxicity control for chromothriptic childhood tumor combination screen, cell-based, BGB or cisplatin IC20 combos (AID 1671460); details: Human astrocytes, drug combinations, stronger effect = higher value;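 also: cells exposed to compounds for 96 hours before viability readout; 0% = vehicle and 100% = killing control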
# [11] = growth inhibition of BT084 medulloblastoma cells, cell-based, ICGC_MB145, cisplatin and BGB IC40 combos (AID 1671461); details: drug combinations, stronger effect = higher value;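 also: cells exposed to drugs for 96 hours; 0% = vehicle DMSO and 100% = high DMSO full killing control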
# [12] = growth inhibition of RCMB18 medulloblastoma cells, cell-based, cisplatin and BGB IC40 combos (AID 1671462); details: stronger effect = higher value;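 also: cells exposed to compound for four days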
# [13] = growth inhibition of CRL1545 osteosarcoma cells, cell-based, cisplatin and BGB IC20 combos (AID 1671464); details: stronger effect = higher value;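 also: cells exposed to compound for 96 hours before readout; 0% = vehicle DMSO and 100% = high DMSO killing control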
# [14] = measured here: combination with cisplatin, at 0.5 µM
# [15] = measured here: combination with cisplatin, at 5 µM
smiles,measurement,setting,value
C[C@@]1(c2nc3c(C(N)=O)cccc3[nH]2)CCCN1,inhibition,[1]; at 0.5 µM,-17.4% (inactive) and -39% (inactive)
same,inhibition,"[1]; cisplatin combo, at 0.05 µM",-25.6% and -44.6%
same,inhibition,"[1]; cisplatin combo, at 0.5 µM",-23.4% and -27.8%
same,inhibition,"[1]; cisplatin combo, at 5 µM",-25.3% and -24.6%
same,inhibition,"[1]; measured here: 5 uM single agent, at 5 µM",-15.1% and -18.4%
same,inhibition,[2]; at 0.5 µM,-10.8% (inactive) and -21.8% (inactive)
same,inhibition,"[2]; measured here: combination with BGB IC40, at 0.05 µM",5.8% and -13.2%
same,inhibition,[2]; [14],-30.9% and -32.1%
same,inhibition,[2]; [15],-34.7% and -78.6%
same,inhibition,[3]; at 0.5 µM,-28.2% (inactive) and -8.28% (inactive)
same,inhibition,"[3]; measured here: with BGB IC20, at 0.5 µM",-26.4% and -15.6%
same,inhibition,"[3]; measured here: with BGB IC20, at 5 µM",-37.2% and -23.1%
same,inhibition,"[3]; measured here: with cisplatin IC20, at 0.5 µM",-25.2% and -2.08%
same,inhibition,"[3]; measured here: with cisplatin IC20, at 5 µM",-5% and -37.1%
same,inhibition,"[3]; single agent, at 5 µM",-8.07% and -11.2%
same,inhibition,[4]; at 0.5 µM,-55.3% (inactive) and -67.8% (inactive)
same,inhibition,"[4]; measured here: combination with BGB at IC20, at 0.5 µM",-51.9% and -45%
same,inhibition,"[4]; measured here: combination with cisplatin at IC20, at 0.5 µM",-90.3% and -100%
same,inhibition,[5]; at 0.5 µM,-10.9% (inactive) and -9.85% (inactive)
same,inhibition,"[5]; measured here: combo with BGB at IC20, at 0.5 µM",-9.31% and -21.4%
same,inhibition,"[5]; measured here: combo with cisplatin at IC20, at 0.5 µM",-20.2% and -6.83%
same,inhibition,[6]; at 0.5 µM,-10.2% (inactive) and 3.78% (inactive)
same,inhibition,"[6]; measured here: inhibition with BGB combination, at 0.05 µM",-8.84% and -23.2%
same,inhibition,"[6]; measured here: inhibition with cisplatin combination, at 0.05 µM",-15.9% and -9.39%
same,inhibition,[7]; at 0.5 µM,-15.2% (inactive) and -24.4% (inactive)
same,inhibition,[7]; [14],-24.8% and -30.4%
same,inhibition,[7]; [15],-13.3% and -26.2%
same,inhibition,[8]; at 0.5 µM,4.59% (inactive) and -23.4% (inactive)
same,inhibition,"[8]; measured here: BGB combination, at 0.5 µM",-1.87% and -40.7%
same,inhibition,"[8]; measured here: BGB combination, at 5 µM",2.42% and -13.4%
same,inhibition,"[8]; measured here: cisplatin combination, at 0.5 µM",-2.04% and -27.9%
same,inhibition,"[8]; measured here: cisplatin combination, at 5 µM",-0.972% and -36.3%
same,inhibition,"[9]; BGB combination, concentration series, at 5 µM",-24.7% and -7.53%
same,inhibition,[9]; at 0.5 µM,-10.7% (inactive) and -7.52% (inactive)
same,inhibition,"[9]; cisplatin combination, concentration series, at 5 µM",-27.7% and -31.9%
same,inhibition,[10]; at 0.5 µM,-5.3% (inactive) and -11.3% (inactive)
same,inhibition,"[10]; measured here: combo with BGB IC20, at 0.5 µM",-6.99% and -18.5%
same,inhibition,"[10]; measured here: combo with cisplatin IC20, at 0.5 µM",-13.8% and -3.66%
same,inhibition,[11]; at 0.5 µM,-3.53% (inactive) and 6.53% (inactive)
same,inhibition,"[11]; cisplatin combination, at 0.5 µM",-17.4% and -25.6%
same,inhibition,"[11]; cisplatin combination, at 5 µM",-105% and -12.9%
same,inhibition,"[11]; measured here: BGB IC40 combination 0.05 uM, at 0.05 µM",-13.2% and 18.5%
same,inhibition,"[11]; single agent, at 5 µM",2.42% and -15%
same,inhibition,[12]; at 0.5 µM,-29.1% (inactive) and -18.3% (inactive)
same,inhibition,"[12]; cisplatin combo, at 5 µM",-12.7% and -24.7%
same,inhibition,"[12]; measured here: BGB IC40 combination, at 0.05 µM",9.85% and -28.2%
same,inhibition,[12]; [14],-32.2% and 3.58%
same,inhibition,"[12]; single agent, at 5 µM",-6.99% and -21%
same,inhibition,[13]; at 0.5 µM,-24.4% (inactive) and -51.1% (inactive)
same,inhibition,"[13]; measured here: with BGB IC20 combination, at 0.5 µM",-33.5% and -35.5%
same,inhibition,"[13]; measured here: with cisplatin IC20 combination, at 0.5 µM",-21.8% and -61.5%
same,inhibition,"[13]; single agent, at 0.05 µM",-21.6% and -35.7%
same,inhibition,"[13]; single agent, at 5 µM",11.5% and 14.2%

# From PubChem BioAssay
